The values that follow come from ChEMBL document CHEMBL3988442, “University of Dundee, Small-Polar-MMV Screening Library” (2021).

Holding throughout (set-up): scale not given: direction of the effect not stated beside the values
The target in test [1] is Protein translocase subunit SecA (Escherichia coli (strain K12)) (UniProt P10408). Briefly: Assay to Identify E. coli SecA ATPase Inhibitors. It is filed as functional. To be noted: 30 µM.
Test [2] addresses T1, Ubiquitin-activating enzyme e1, putative (Leishmania donovani (strain BPK282A1)) (UniProt E9BSI1).
T1 sequence (whole entry): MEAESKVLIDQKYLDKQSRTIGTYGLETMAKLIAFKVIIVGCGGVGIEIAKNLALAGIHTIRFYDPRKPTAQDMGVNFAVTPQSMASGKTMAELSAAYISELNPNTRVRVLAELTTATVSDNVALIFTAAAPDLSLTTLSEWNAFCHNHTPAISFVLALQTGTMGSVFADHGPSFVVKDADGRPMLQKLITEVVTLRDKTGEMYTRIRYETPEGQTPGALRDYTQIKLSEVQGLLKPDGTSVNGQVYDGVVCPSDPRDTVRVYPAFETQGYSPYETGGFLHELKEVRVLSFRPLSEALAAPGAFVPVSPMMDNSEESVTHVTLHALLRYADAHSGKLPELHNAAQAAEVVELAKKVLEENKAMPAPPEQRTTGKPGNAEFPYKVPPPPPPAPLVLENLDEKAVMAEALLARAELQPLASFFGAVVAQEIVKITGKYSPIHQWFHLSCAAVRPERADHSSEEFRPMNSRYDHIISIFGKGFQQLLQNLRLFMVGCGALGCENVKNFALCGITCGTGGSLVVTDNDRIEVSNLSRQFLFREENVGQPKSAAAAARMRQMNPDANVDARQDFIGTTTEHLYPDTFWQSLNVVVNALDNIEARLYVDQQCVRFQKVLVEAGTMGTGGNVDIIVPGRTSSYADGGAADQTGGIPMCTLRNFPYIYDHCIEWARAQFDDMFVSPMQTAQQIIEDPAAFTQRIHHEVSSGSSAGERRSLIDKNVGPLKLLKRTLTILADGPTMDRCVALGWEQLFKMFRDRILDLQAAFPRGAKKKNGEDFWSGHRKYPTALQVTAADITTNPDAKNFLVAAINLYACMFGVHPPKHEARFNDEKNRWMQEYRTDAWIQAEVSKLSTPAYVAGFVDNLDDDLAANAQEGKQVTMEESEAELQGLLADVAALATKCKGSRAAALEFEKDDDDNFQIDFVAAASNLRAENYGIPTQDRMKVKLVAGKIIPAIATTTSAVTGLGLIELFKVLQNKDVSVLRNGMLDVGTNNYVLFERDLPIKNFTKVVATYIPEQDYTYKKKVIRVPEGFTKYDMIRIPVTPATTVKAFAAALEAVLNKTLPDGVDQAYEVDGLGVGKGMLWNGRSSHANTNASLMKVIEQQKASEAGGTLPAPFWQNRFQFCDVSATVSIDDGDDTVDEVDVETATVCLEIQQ
The test is described as follows: Leishmania donovani Ubiquitin Activating Enzyme (LdE1). It is filed as functional. The settings on record: 30 µM.

Test [3] concerns the target T2, Aspartate--tRNA(Asp/Asn) ligase (Mycobacterium tuberculosis (strain ATCC 25618 / H37Rv)) (UniProt P9WFW3). Also: in the data most compounds retested in dose-response had high values.
T2 sequence (whole entry): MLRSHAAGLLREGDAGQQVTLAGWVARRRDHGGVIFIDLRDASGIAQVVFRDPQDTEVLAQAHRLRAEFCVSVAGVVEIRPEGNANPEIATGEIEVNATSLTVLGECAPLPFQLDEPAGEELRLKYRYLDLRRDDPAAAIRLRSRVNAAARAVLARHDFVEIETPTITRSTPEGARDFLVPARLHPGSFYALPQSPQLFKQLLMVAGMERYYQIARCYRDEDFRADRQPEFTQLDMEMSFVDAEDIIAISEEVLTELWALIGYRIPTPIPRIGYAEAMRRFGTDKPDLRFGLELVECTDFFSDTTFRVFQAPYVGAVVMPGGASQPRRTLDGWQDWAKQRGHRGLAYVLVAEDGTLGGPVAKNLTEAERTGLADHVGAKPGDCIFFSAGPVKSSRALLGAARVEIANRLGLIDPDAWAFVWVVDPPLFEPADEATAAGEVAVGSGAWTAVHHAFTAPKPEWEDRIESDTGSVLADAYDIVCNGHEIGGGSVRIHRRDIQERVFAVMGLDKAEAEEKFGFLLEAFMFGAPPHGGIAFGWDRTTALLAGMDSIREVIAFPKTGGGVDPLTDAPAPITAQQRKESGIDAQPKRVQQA
Briefly: Assay for Asp RNA synthetase-1 from Mycobacterium tuberculosis. To be noted: 30 µM. It is filed as functional.

In test [4] the target is AMP-activated protein kinase, AMPK (Homo sapiens) (UniProt P54646+O43741+P54619+Q9UGJ0+Q9Y478+Q13131+Q9UGI9). Briefly: AMP-dependent Kinase enzyme assay. An in vitro enzyme assay that detects ADP turnover that is directly proportional to AMPK activity. This uses naive AMPK that is activated during the assay with MK-8722. To be noted: 30 µM. It is filed as functional.
Test [5] has as its target Sialic acid-binding Ig-like lectin 9 (Homo sapiens) (UniProt Q9Y336). Briefly: Hs-Siglec9 ALPHAscreen SOP 20170721. To be noted: 10 µM. For orientation: Bead proximity is the source of the signal in Alpha formats.
The subject of test [6] is Trypanosoma cruzi. The test is described as follows: Trypanosoma cruzi phosphomannomutase and mannose-1-phosphate guanylyltransferase assay. To be noted: 10 µM. The test is classed as functional.
Test [7] concerns the target T3, Arginase-2, mitochondrial (Homo sapiens) (UniProt P78540).
T3 sequence (whole entry): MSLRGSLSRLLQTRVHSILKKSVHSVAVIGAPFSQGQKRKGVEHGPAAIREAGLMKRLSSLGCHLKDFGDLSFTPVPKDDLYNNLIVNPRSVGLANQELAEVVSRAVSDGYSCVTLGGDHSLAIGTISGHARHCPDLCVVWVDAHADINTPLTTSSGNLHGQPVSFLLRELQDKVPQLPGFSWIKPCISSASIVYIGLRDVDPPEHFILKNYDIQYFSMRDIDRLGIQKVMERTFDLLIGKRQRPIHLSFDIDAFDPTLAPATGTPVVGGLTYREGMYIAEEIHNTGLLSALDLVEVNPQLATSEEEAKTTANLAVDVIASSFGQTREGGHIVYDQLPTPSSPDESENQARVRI
The test is described as follows: in vitro enzyme assay to detect the production of urea directly proportional to the activity of Arginase II. Also: in the data most compounds retested in dose-response had high values. It is filed as functional. To be noted: 33.3 µM.

Test [8] addresses T4, Proteasome subunit beta (Trypanosoma cruzi) (UniProt O96673).
T4 sequence (whole entry): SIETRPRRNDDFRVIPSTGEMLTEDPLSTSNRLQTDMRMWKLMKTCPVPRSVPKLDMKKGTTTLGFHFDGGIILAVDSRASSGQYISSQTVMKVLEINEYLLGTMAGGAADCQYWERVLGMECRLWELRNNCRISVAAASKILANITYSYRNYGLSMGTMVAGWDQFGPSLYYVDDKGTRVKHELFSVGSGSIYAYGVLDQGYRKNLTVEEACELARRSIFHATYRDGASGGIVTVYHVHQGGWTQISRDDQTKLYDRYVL
Briefly: Trypanosoma cruzi proteasome chymotrypsin-like activity (TcProtChymo) assay. Also: in the data most compounds retested in dose-response had high values. It is filed as functional. The settings on record: 9.37 µM.

The species named for test [9] is Homo sapiens. The test is described as follows: To identify inhibition of the IFN signalling (Jak-Stat) pathway via expression of an eGFP reporter gene under the control of an IFN-stimulated response element (ISRE) containing MxA promoter. The test is classed as functional. The settings on record: 30 µM.
The target of test [10] is Shiga toxin 2 (Escherichia coli O157:H7) (UniProt P09385+P09386). The test is described as follows: E. coli 0.157:H7 Shiga Toxin SOP - stx2 screening assay. The test is classed as functional. The settings on record: 30 µM.
Test [11] deals with T5, Tyrosyl-tRNA synthetase, putative (Trypanosoma cruzi (strain CL Brener)) (UniProt Q4DSP6).
T5 sequence (whole entry): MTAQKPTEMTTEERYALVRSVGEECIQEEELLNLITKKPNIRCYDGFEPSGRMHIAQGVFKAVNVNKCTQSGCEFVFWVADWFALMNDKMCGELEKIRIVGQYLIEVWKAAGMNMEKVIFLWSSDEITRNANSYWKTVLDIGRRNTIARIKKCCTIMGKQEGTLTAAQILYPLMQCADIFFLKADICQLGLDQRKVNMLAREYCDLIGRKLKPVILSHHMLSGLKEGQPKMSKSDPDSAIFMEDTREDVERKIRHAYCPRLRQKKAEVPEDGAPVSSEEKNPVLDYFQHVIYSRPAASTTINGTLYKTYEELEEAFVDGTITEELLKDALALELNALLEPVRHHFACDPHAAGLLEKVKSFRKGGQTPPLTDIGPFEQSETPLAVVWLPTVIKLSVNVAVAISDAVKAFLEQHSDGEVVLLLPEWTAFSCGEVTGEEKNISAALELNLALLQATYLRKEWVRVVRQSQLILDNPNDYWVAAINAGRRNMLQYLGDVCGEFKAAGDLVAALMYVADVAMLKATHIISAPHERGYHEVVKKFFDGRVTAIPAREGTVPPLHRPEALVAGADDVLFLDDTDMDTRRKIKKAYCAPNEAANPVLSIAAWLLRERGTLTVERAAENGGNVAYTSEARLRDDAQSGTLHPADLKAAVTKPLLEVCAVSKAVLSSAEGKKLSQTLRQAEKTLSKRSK
The test is described as follows: Trypanosoma cruzi tyrosyl tRNA synthetase (TcYRS) _High Tyrosine SOP. Also: in the data most compounds retested in dose-response had high values. The test is classed as functional. The settings on record: 30 µM.

In test [12] the target is T5, Tyrosyl-tRNA synthetase, putative (Trypanosoma cruzi (strain CL Brener)). Briefly: Trypanosoma cruzi tyrosyl tRNA synthetase (TcYRS) SOP. It is filed as functional. To be noted: 30 µM.
Test [13] concerns the target Chromo domain-containing protein 1 (Saccharomyces cerevisiae (strain ATCC 204508 / S288c) (Baker's yeast)) (UniProt P32657). The test is described as follows: ScCHD-1 Enzyme Inhibition Assay. Also: in the data most compounds retested in dose-response had high values. It is filed as functional. The settings on record: 30 µM.

SMILES strings stand for the structures. For some assays here: Results with a measured potency or affinity are listed apart.

Chain of Protein translocase subunit SecA (Escherichia coli (strain K12)) (P10408 whole entry): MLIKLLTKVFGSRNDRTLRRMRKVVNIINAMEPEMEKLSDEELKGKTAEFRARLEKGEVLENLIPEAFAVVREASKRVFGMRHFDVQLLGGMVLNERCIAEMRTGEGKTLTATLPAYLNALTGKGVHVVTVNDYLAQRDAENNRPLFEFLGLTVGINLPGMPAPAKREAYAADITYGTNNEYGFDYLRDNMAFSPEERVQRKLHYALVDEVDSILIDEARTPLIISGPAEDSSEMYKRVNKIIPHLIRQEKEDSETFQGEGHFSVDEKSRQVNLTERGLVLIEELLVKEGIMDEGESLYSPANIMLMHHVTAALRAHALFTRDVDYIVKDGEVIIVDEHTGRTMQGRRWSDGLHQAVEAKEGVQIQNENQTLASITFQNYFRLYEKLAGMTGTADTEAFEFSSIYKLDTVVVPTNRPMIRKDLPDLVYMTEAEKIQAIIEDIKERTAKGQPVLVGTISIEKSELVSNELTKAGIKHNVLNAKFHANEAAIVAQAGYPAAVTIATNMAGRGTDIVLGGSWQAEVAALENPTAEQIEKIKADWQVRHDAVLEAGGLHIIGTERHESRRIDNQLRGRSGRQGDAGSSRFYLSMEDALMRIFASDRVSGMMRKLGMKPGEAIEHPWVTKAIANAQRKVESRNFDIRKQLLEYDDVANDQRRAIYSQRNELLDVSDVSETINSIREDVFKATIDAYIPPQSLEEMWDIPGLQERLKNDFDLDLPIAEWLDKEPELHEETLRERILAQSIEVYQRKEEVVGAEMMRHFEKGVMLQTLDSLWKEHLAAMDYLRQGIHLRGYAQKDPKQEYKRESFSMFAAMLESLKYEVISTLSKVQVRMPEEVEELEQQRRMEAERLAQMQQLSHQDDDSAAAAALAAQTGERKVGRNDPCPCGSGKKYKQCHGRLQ
Chain of Sialic acid-binding Ig-like lectin 9 (Homo sapiens) (Q9Y336 whole entry): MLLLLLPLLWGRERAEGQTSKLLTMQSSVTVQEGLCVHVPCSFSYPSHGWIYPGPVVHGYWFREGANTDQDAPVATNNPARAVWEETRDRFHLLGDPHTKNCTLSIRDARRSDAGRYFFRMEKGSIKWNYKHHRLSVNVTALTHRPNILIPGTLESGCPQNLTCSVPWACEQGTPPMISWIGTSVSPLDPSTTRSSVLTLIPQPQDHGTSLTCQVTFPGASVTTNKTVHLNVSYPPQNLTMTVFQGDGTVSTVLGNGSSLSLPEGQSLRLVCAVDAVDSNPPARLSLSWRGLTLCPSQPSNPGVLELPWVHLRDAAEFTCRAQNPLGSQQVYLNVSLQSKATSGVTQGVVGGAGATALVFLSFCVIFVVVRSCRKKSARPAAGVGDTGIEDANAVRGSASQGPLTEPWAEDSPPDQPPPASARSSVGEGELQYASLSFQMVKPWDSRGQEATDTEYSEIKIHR
Chain of Chromo domain-containing protein 1 (Saccharomyces cerevisiae (strain ATCC 204508 / S288c) (Baker's yeast)) (P32657 whole entry, the tested form may be a part): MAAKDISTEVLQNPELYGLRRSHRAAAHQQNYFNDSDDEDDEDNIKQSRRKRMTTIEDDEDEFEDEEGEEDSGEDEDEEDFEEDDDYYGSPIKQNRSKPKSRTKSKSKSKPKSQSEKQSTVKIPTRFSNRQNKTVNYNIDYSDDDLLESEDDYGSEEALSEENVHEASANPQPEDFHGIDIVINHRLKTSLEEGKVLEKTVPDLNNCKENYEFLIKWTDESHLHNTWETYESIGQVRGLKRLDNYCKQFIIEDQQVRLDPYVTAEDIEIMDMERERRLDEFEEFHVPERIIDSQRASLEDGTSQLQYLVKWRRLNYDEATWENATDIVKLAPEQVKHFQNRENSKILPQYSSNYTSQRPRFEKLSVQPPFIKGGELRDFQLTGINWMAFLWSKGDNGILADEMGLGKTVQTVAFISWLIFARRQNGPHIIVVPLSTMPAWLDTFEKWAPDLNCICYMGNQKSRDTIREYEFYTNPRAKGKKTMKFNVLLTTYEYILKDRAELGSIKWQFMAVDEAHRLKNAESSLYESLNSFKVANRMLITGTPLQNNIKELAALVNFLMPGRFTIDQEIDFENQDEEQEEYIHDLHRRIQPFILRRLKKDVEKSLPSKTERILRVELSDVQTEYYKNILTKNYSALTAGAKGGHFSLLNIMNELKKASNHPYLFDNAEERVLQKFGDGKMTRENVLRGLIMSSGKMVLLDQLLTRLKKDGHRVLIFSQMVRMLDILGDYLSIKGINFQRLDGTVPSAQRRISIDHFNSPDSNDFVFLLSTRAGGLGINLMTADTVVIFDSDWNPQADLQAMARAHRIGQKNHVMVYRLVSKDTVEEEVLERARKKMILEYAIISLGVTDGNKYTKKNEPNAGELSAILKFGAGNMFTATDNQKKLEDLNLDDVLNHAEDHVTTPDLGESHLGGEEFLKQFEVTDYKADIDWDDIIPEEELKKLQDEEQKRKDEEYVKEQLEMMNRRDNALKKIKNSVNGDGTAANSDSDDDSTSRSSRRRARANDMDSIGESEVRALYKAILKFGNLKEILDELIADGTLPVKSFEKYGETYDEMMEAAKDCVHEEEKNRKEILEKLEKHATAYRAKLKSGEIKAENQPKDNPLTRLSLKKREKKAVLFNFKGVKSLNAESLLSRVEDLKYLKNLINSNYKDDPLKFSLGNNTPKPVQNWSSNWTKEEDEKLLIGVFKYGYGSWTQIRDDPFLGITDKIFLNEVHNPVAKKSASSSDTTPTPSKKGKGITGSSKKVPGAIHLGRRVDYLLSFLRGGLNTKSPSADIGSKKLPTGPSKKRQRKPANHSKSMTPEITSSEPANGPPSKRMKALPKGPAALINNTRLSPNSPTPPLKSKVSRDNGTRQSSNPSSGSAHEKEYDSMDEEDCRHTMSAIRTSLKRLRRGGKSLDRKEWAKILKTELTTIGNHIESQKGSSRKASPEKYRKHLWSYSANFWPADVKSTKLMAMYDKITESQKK

For `c1ccc(CO[C@@H]2CO[C@@]3(CCN(Cc4ccccn4)C3)C2)nc1`, the Percent Effect is -5.26% in test [1]; 6.67% in test [2]; 0.581% in test [3]; 5.55% in test [4]; 4.84% in [5]; -1.18% in test [6]. In addition, the Percent Effect in test [7] was 4.75%; in [8] it was 6.84%; in [9], -42%; in [10], -15.8%; in test [11] it was 5.29%; in test [12], 5.13%. Moreover, the Percent Effect in test [13] is -3.05%.
As for `O=C1CSC(c2cccs2)c2cnn(C3CCCC3)c2N1` (stereo not given), the Percent Effect in [1] was -5.94%; in test [2], -12%; in [3] it was 7.29%; in test [4], 3.55%; in test [5], 10.9%; in test [6] it was 3.73%. In addition, the Percent Effect in test [7] is -35.7%; in test [8], 8.5%; in test [9] it was 24%; in [10] it was 28.5%; in test [11], 4.23%; in test [12] it was 20.5%. In addition, the Percent Effect in [13] stood at 66.9%.
As to `O=C1[C@H]2CN(Cc3ccoc3)C[C@H]2CN1Cc1ccncc1`, the Percent Effect is -3.37% in [1]; 7.79% in test [2]; 3.69% in test [3]; 2.81% in test [4]; 28.9% in test [5]; -4.23% in test [6]. For the same molecule, the Percent Effect in test [7] is 4.14%; in test [8] it was 7.32%; in test [9], -1.81%; in [10], -39.9%; in test [11] it was 3.23%; in [12], 8.64%. Further, in test [13], the Percent Effect was 10.5%.
For the molecule `Cc1noc(C)c1CN1CC[C@@H]2O[C@@H](COCC(C)C)CC[C@@H]21`, the Percent Effect in test [1] was -2.23%; in [2] it was 0%; in test [3] it was -1.08%; in [4], 1.3%; in test [5], 5.58%; in [6], -1.16%. In addition, the Percent Effect in test [7] was -49.3%; in test [8], 2.22%; in [9], 8.8%; in [10] it was 2.31%; in test [11], 2.08%; in test [12], 2.5%. For the same molecule, the Percent Effect in [13] was 1.48%.
In the case of `CN1C(=O)C2(CCN(CCO)C2)c2ccccc21` (stereo not given), the Percent Effect in [1] is -3.9%; in test [2] it was 10.8%; in test [3], -3.9%; in test [4] it was 5.24%; in test [5], -5.82%; in test [6] it was -4.01%. Moreover, the Percent Effect in [7] was 0.319%; in test [8], 24.9%; in test [9], -2.44%; in [10], -6.34%; in test [11], 1.08%; in test [12], 12.8%. Besides, the Percent Effect in test [13] is -1.83%.
